# The list is not random: actives were taken first. Their share in the collection is about 2.7%.
# CHT PAM = allosterically activates the human high affinity choline transporter | B-score at 10 µM | CHT-expressing cells, membrane potential dye, choline EC20; stronger effect = higher value; LV-AA mutant CHT in HEK293 cells | Q9GZV3 | 0.49% of 310,000 active;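 active = initial fluorescence not abnormally high and integrated response B-score, plate-corrected, over 3 SD above library mean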
# Target sequence (Q9GZV3 whole entry, looked up): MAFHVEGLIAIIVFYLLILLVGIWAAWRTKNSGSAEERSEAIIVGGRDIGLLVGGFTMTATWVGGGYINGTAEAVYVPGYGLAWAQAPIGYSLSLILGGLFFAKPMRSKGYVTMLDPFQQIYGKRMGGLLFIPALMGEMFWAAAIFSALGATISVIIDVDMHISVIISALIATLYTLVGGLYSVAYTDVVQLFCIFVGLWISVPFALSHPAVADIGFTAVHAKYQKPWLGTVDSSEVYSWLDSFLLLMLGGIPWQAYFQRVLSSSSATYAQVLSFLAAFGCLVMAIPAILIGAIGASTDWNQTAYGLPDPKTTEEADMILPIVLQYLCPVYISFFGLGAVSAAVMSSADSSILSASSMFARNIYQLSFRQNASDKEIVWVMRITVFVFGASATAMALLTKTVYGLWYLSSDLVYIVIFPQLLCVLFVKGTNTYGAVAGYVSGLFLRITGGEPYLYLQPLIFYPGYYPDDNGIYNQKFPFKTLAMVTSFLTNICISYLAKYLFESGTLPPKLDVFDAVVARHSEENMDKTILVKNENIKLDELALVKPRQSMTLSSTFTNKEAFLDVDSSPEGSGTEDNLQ
# CHT inh = inhibitors of human choline transporter CHT; CHT-expressing cells, membrane potential dye, choline response; stronger effect = lower value; B-score at 10 µM; AID 488975; 0.86% of 310,000 active; Q9GZV3;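 active = B-score over 3 SD under the library average, and starting fluorescence ratio not unusually high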;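 note: choline stimulus applied at its EC90 after an EC20 pre-addition; B-score computed on integrated fluorescence ratio after choline addition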
# IDE cell inh = inhibits human insulin-degrading enzyme in HEK cells. P14735. FAbetaB cleavage, fluorescence polarization. inhibition, % at 5.59 µM. 0.41% of 320,000 active. AID 434962;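 active = percent inhibition above the average of all tested compounds plus 3 SD, set per screening campaign, cut at about 16% in these data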;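 note: IDE supplied by intact live HEK cells; FP after avidin binding of uncleaved biotin substrate so inhibition keeps polarization high; 0% = DMSO wells and 100% = 60 µM reference IDE inhibitor Ii1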
# ANO1 block = inhibitors of mouse TMEM16A calcium-activated chloride channel; normalized B-score (activity score, 25-100; higher = stronger inhibition) at 10 µM; AID 588511; 1.2% of 310,000 active; HEK293 TMEM16A/YFP iodide influx fluorescence, ionomycin;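 active = ratio plate-corrected score three or more library SD toward inhibition, starting fluorescence score within five deviations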;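 note: score derived from kinetic fluorescence span divided by baseline fluorescence per well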
# IDE cell activ = boosts human insulin-degrading enzyme activity in HEK cells. FAbeta-B cleavage, fluorescence polarization; 0% vehicle, 100% cell-free pure enzyme wells. AID 493087. 0.073% of 340,000 active. P14735. activation, % at 5.96 µM;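 active = activation above the mean of all tested compounds plus 3 SD, set per screening campaign, cut at about 17% in these data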
# ANO1 activ = activates or potentiates the mouse TMEM16A chloride channel | AID 623877 | B-score at 10 µM | HEK293 TMEM16A/YFP-H148Q/I152L, iodide quench fluorescence; stronger effect = lower value | 0.3% of 340,000 active;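 active = fluorescence-ratio B-score plate-corrected deviation score at least 3 library SD below zero, with starting fluorescence score within 5 deviations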;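 note: channel opened by trigger with iodide after compound preincubation; score built on the fluorescence ratio of max minus min over baseline; more negative score means more quench and so TMEM16A activation or potentiation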
# TMEM16A reconf = TMEM16A (mouse) chloride channel inhibition, re-confirmation | shares compounds with ANO1 block | HEK293 TMEM16A/YFP-H148Q, iodide quench fluorescence; ionomycin added to raise cell calcium | inhibition, % at 10 µM | 39% of 2,300 active | AID 652189;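 active = mean duplicate percent inhibition, scaled so buffer wells are 0 and the reference blocker 100, over three buffer SD above buffer mean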
# HEK293 Ca mobil = calcium mobilization counter-screen hit for TMEM16A inhibitor series; shares compounds with ANO1 block; TMEM16A/YFP HEK293, Fluo4 calcium mobilization; calcium response (% of ionomycin), % at 10 µM; 2% of 2,300 active; AID 652231;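 active = duplicate-averaged calcium signal over 20% of the ionomycin maximum, relative to buffer baseline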;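 note: each well's signal is peak minus trough fluorescence divided by its pre-addition baseline; 0% = buffer wells and 100% = ionomycin wells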
# YFP-HEK293 quench = counter-screen for TMEM16A inhibitors: effect in parental YFP-HEK293 cells | shares compounds with ANO1 block | iodide YFP quench, ionomycin | YFP ratio F(max-min)/F0 at 10 µM | 2,300 tested, under 10 active | AID 652233;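 active = yellow fluorescent protein signal ratio exceeding the buffer control mean by over 5 SD of those controls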;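 note: ratio is mean of duplicate wells from kinetic YFP trace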
# ClC-1 inh = blocks the rat ClC-1 voltage-dependent chloride channel; ratio percent, % at 10 µM; 2,300 tested, under 10 active; shares compounds with ANO1 block; AID 652236; CHO ClC-1-YFP, iodide influx fluorescence quench; iodide control reads 0, buffer control 100;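 active = duplicate-mean ratio percent above the mean of iodide-only control wells, which defines zero, plus 5 of their SD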;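 note: higher percent means stronger block of ClC-1 iodide influx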
# Numbers without * were called inactive; i = inactive; / = no result given.
SMILES,CHT PAM,CHT inh,IDE cell inh,ANO1 block,IDE cell activ,ANO1 activ,TMEM16A reconf,HEK293 Ca mobil,YFP-HEK293 quench,ClC-1 inh
COc1ccc(CCNC(=O)c2cc(-c3ccccn3)nc3ccccc23)cc1,/,/,6,/,-2,i,/,/,/,/
CC(=O)c1cccc(NC(=O)C(C)OC(=O)/C=C/c2cccs2)c1 (centres undefined),/,/,/,/,0,i,/,/,/,/
O=C1c2ccccc2C(=O)C1c1ccnc2ccccc12,i,i,-5,i,3,i,/,/,/,/
Cc1cc(C=C(C#N)C#N)c(C)n1-c1ccccc1,i,i,1,i,4,i,/,/,/,/
c1ccc(CCc2nc(-c3ccccc3)no2)cc1,i,i,6,i,3,i,/,/,/,/
CCCNc1nc2c(c(=O)[nH]c(=O)n2C)n1CCC(C)C,i,i,0,i,0,i,/,/,/,/
Cc1ccc(C)c(S(=O)(=O)C(C#N)c2nc3ccccc3nc2N2CCCC2)c1 (centres undefined),i,i,10,i,4,i,i,i,-0.73,-8
COC(=O)COc1ccc(S(=O)(=O)Nc2ccc3c(c2)OCCO3)cc1Cl,i,i,4,25*,0,i,46%*,i,-0.81,-16
Cc1c(NC(=O)CSc2ccc(Cl)cc2)cccc1-c1nc2ncccc2o1,i,i,0,25*,-6,i,20%*,i,-0.9,-10
CCOC(=O)c1sc2nc(C)nc(NCc3ccc(F)cc3)c2c1C,i,i,4,100*,-5,i,i,i,-1.1,-13
CO/N=C/C(c1ncc(C(F)(F)F)cc1Cl)S(=O)(=O)c1ccccc1 (centres undefined),i,i,3,i,-6,i,/,/,/,/
CC(C)c1ccc(OCc2ccc(C(=O)N3CCCC3)o2)cc1,7.1*,i,-3,25*,-1,i,53%*,i,-1.1,-15
CCN(CC)S(=O)(=O)c1cc(-c2nnc(-c3ccc(Br)cc3)o2)ccc1Cl,i,i,4,25*,3,i,i,i,-0.86,-12
COc1cc2c(cc1OC)C(c1cc(OC)c(OC)c(OC)c1)C1(O)C(=O)OCC1(O)C2 (centres undefined),/,/,/,/,3,i,/,/,/,/
COc1ccccc1NC(=O)NNC(=O)c1ccc2ccccc2c1O,i,i,/,i,6,i,/,/,/,/
Cc1ccccc1NC(=O)CN(C)S(=O)(=O)c1ccc(-c2ccc(=O)[nH]n2)s1,i,i,-2,i,-1,i,/,/,/,/
CC(C)n1c(=S)[nH]c2ccccc2c1=O,i,i,1,i,-4,i,/,/,/,/
O=c1[nH]c2ccccc2nc1/C=C/c1ccc(F)cc1,i,i,0,i,-1,i,i,i,-1.1,23
CC(=O)c1ccc(OCC(=O)OCC(=O)N(CC(C)C)c2c(N)n(Cc3ccccc3)c(=O)[nH]c2=O)cc1,/,/,/,/,2,i,/,/,/,/
O=C(COC(=O)c1cc[n+]([O-])cc1)Nc1ccc(Cl)cc1Cl,/,/,-4,/,4,i,/,/,/,/
Cc1ccc(C)c(NC(=O)CCc2nnc3ccc(N4CCCC4)nn23)c1,i,i,-3,i,3,i,/,/,/,/
O=C(CN1CCC(c2nc3ccccc3[nH]2)CC1)Nc1ccc2c(c1)OCO2,i,i,9,100*,-4,i,i,i,-1.2,-2
O=c1cc(-c2ccc(O)cc2)oc2ccccc12,i,i,2,i,2,i,/,/,/,/
CCCc1[nH]nc2c1C1(CCOC1C)C(C#N)=C(N)O2 (centres undefined),i,i,4,25*,6,i,i,i,-1.1,-12
COC(=O)c1cn(CCOc2ccccc2OC)c2ccccc12,i,i,2,25*,-2,i,i,i,-0.92,-18
SMILES,CHT PAM,CHT inh,IDE cell inh,ANO1 block,IDE cell activ,ANO1 activ,TMEM16A reconf,HEK293 Ca mobil,YFP-HEK293 quench,ClC-1 inh
COc1cccc(-n2cnnc2SCC(=O)NC2CC2)c1,/,/,-3,/,3,i,/,/,/,/
CCOC(=O)C1CCN(c2ccccc2CN2CCN(c3ccccc3OCC)CC2)CC1,i,i,1,i,4,i,/,/,/,/
CCCCCOC(=O)C1C(c2ccccc2)C(C(=O)O)C1c1ccccc1 (centres undefined),i,i,4,25*,0,i,i,i,-1.3,-5
COC(=O)[C@H](C)N(Cc1ccc(Cl)c(Cl)c1)S(=O)(=O)CCNC1CCCC1,/,/,/,/,4,/,/,/,/,/
CC(C)[C@H](N)c1cn([C@@H](CO)C(=O)N2CCNCC2)nn1,i,i,5,i,0,i,/,/,/,/
CCCN1CCN(CCCNC(=O)Cn2ncc3c4ccccc4n(C)c3c2=O)CC1,i,i,2,i,3,i,/,/,/,/
CC(C)CN1C(=O)c2ccc(C(=O)Nc3ccncc3)cc2C1=O,i,i,-1,25*,1,i,27%*,i,-0.99,-18
CC(C)c1cc(C(=O)N2CCCC(CCC(=O)NCc3ccccc3F)C2)n(C)n1 (centres undefined),i,i,2,100*,1,i,i,i,-1.1,-16
Cc1nc(C)c(-c2csc(Nc3cccc(O)c3)n2)s1,i,i,4,100*,-18,i,38%*,i,-0.81,-8
CC(C)c1ccc(OCC(=O)Nc2cccc(C(=O)Nc3ccccc3C(=O)O)c2)cc1,i,i,-1,i,5,i,/,/,/,/
CC(C)(C)C(=O)NC(NC(=S)Nc1sc2c(c1C#N)CCCC2)C(Cl)(Cl)Cl (centres undefined),i,i,1,100*,-5,i,34%*,i,-1.2,-10
